From PubChem BioAssay
Compounds with a hit are over-represented: about 6.7% of the library has one in this group of screens.
BoNT F protease – inhibitors of Botulinum neurotoxin F light chain protease; Multiplex microsphere protease cleavage assay, flow cytometry; inhibition, % at 10 µM; 0.22% of 360,000 active; AID 588497; in the data active = inhibition above about 35%, passing the limit was not always enough; inconclusive = no clear call, values can overlap the other calls; also: plate controls were buffer without enzyme for full effect and enzyme alone for no effect
Anthrax LF inh2 – anthrax lethal factor protease inhibition. multiplex microsphere protease cleavage assay, LF. AID 588501. P15917. inhibition, % at 10 µM. 0.12% of 360,000 active; also: plate controls were buffer without enzyme for full effect and enzyme alone for no effect
BoNT A protease – BoNT A light chain protease inhibition; multiplex microsphere protease substrate cleavage, flow cytometry; inhibition, % at 10 µM; 0.17% of 360,000 active; also: plate controls were buffer without enzyme for full effect and enzyme alone for no effect
Bead autofluor – compound fluorescence in toxin protease inhibitor counterscreen; fluorescence intensity (test concentration not listed); 3.1% of 360,000 active; compound autofluorescence counterscreen, microsphere flow cytometry; stronger effect = higher value; in the data active = fluorescence intensity above about 16000; inconclusive = no clear call, values can overlap the other calls
Mtb FBA inh – inhibits M. tuberculosis FBA enzyme. inhibition, % at 1 µM. purified M. tuberculosis FBA, fluorescence read-out. 2.3% of 360,000 active; in the data active = inhibition above about 27%;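 also: 0% = vehicle and 100% = reference inhibitor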
GDH-TPI counter-1 – inhibits GDH-TPI coupling enzymes, artifact for Mtb FBA screen; GDH-TPI coupled enzyme counterscreen, NADH absorbance; inhibition, % at 4.8 µM; 1.2% of 360,000 active; in the data active = inhibition above about 30%;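 also: 0% = DMSO wells and 100% = wells lacking the enzyme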
Mtb FBA inh conf – Mtb FBA inhibition, confirmed; 78% of 5,600 active; purified M. tuberculosis FBA, fluorescence read-out; inhibition, % at 1 µM; shares compounds with Mtb FBA inh; in the data active = inhibition above about 27%;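 also: 0% = vehicle wells and 100% = reference inhibitor wells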
GDH-TPI counter-2 – GDH-TPI inhibition counter-screen for FBA inhibitors; shares compounds with Mtb FBA inh; GDH-TPI coupled enzyme counterscreen, fluorescence; inhibition, % at 1 µM; 81% of 5,600 active; in the data active = inhibition above about 10%
GDH-TPI DR – counter-screen for M. tuberculosis FBA inhibitors: GDH-TPI dose response; shares compounds with Mtb FBA inh; IC50, µM; 79% of 170 active; GDH-TPI coupled enzyme assay, fluorescence, artifact counterscreen; AID 652145; call rule not given here
* marks the source's active call; other numbers are inactive results; u = inconclusive; x = no result given; + = active, no number; ! = not confirmed by another sample. Rule as the data show it, unless noted: active = inhibition above about 30%; inconclusive = no clear call, values can overlap the other calls; inactive = below that.

SMILES | BoNT F protease | Anthrax LF inh2 | BoNT A protease | Bead autofluor | Mtb FBA inh | GDH-TPI counter-1 | Mtb FBA inh conf | GDH-TPI counter-2 | others
COc1ccc(C(=O)Oc2ccc3ccc(=O)oc3c2)cc1OC | -13 | -2 | 1 | 2859 | 41* | 7 | 147* | 107*
O=C(c1cnccn1)N(c1ccccc1)C1(C(=O)NC2CCCCC2)CCCCC1 | -26 | -1 | -1 | 4710 | 30* | 2 | 29* | 18*
Cn1c(SCc2nnc(-c3ccccc3)o2)nc2ccccc21 | 1 | 2 | 4 | 4339 | -2 | -3 | x | x
CNC(=S)N(CCCO)Cc1cc2cc3c(cc2[nH]c1=O)OCO3 | -5 | 9 | 1 | 3030 | 30* | 19 | 85* | 65*
Cc1ccc(-n2cc(CNCCn3nc(C)cc3C)c(-c3ccc(F)cc3)n2)cc1 | -12 | -8 | -1 | 4800 | -1 | 1 | x | x
CCOc1ccc(C(=O)NCc2ccncc2)cc1OCC | -6 | 3 | 1 | 4503 | -6 | 2 | x | x
COc1cccc(C(=O)Oc2ccc3ccc(=O)oc3c2)c1 | 5 | 13 | 1 | 3744 | 59* | 15 | 154* | 141*
Cc1ccc(NC(=O)CN(C)C(=O)C(C)OC(=O)c2ccccc2NCCO)cc1 (stereo unspecified) | -4 | 1 | -2 | 4616 | 92* | 8 | 98* | 73*
O=C(NCC1(c2ccccc2)CCCC1)c1ccc(Br)cc1 | -5 | 0 | 1 | 1818 | -1 | 9 | x | x
Cc1cc(C)n(CC(O)COc2cccc(OCC(O)Cn3nc(C)cc3C)c2)n1 (stereo unspecified) | 9 | 2 | 2 | 4220 | 2 | -8 | x | x
Cc1ccccc1-c1cn(-c2ccccc2)c(=S)[nH]1 | -1 | -5 | -1 | 5922 | 9 | 16 | x | x
CCCc1cc(=O)oc2cc(C)cc(OCC(=O)Nc3ccc(CN4CCOCC4)cc3)c12 | -1 | 0 | 0 | 5871 | 43* | 10 | 2 | -5
Cc1cc(Cl)ccc1OCC(=O)OC(C)C(=O)N(C)C (stereo unspecified) | -20 | 1 | -1 | 4569 | 3 | -11 | x | x
COc1ccc(-c2nnc(-c3cccs3)o2)cc1OC | 3 | -2 | 3 | 15639 | 55* | 21 | 63* | 53*
COc1ccccc1Cc1nnc(NC(=O)C2CCN(C(=O)c3ccco3)CC2)s1 | -6 | -2 | 0 | 4557 | -1 | 1 | x | x
CC(=O)c1ccc2c(c1)c(C#N)c1ccccc1[n+]2[O-] | -19 | 1 | -1 | 3070 | 94* | 16 | 8 | 0
Cn1cncc1C#Cc1ccc2cc(CCO)oc(=O)c2c1 | 5 | 6 | 0 | 3667 | 34* | 17 | + | +
O=C(NCc1ccco1)c1cc(-c2cccs2)nc2ccccc12 | -2 | 0 | -1 | 2339 | 79* | 17 | 9 | -5
COc1cccc(N2CCN(C(=O)c3[nH]c(C)c(C(C)=O)c3C)CC2)c1 | -3 | -2 | -1 | 4014 | 0 | -11 | x | x
NC(=O)c1c(NC(=O)Cn2nc(C(=O)O)c3ccccc3c2=O)sc2c1CCC2 | -4 | -2 | -1 | 4430 | 2 | 17 | x | x
COc1ccc(OC)c(C2NC(=O)NC(C)=C2C(=O)OCc2ccccc2)c1 (stereo unspecified) | 17 | -10 | 6 | 3154 | 4 | 9 | x | x
Cc1cc(C)n2nc(C(=O)OCC(=O)c3ccccc3)nc2n1 | 7 | 1 | 0 | 2758 | 28* | 0 | 95* | 68*
N#Cc1ccc(-c2nc3ccc(Cl)cn3c2Cc2cccc(F)c2)cc1 | 2 | 8 | 3 | 9223 | 43* | x | + | 191*
FC(F)(F)c1ccc(Cl)c(-n2c(Cc3cccs3)n[nH]c2=S)c1 | u | 16 | -4 | 4356 | 1 | -1 | x | x
Cc1ccc2c(n1)sc1c(-c3ccccc3)c(C#N)c(N)nc12 | -16 | 7 | 15 | 4249 | 69* | 20 | 163* | 168*
SMILES | BoNT F protease | Anthrax LF inh2 | BoNT A protease | Bead autofluor | Mtb FBA inh | GDH-TPI counter-1 | Mtb FBA inh conf | GDH-TPI counter-2 | others
CC(C)[C@H](NC(=O)N1CCn2c1nc1ccccc12)C(=O)N[C@H](C(=O)O)c1ccccc1 | -4 | 0 | -1 | 4741 | 5 | 9 | x | x
Cc1cc(C)cc(NC(=O)C2CCCN(S(=O)(=O)c3c(C)noc3C)C2)c1 (stereo unspecified) | 3 | 1 | 2 | 5882 | 0 | -7 | x | x
Cc1cccc(/C=N/NC(=O)Cc2cccs2)c1 | -6 | u | 6 | 3618 | 1 | -11 | x | x
O=C(O)C1CC=C(Cl)CC1C(=O)NC1CCCCC1 (stereo unspecified) | 2 | 2 | -1 | 4613 | 28* | 4 | 160* | 108*
CCCc1cc(=O)oc2cc(C)cc(OCC(=O)N3CCC(C(=O)O)CC3)c12 | -10 | -7 | -1 | 4237 | 97* | 10 | 73* | 65*
CCCCn1nnnc1NCc1cccnc1 | 6 | 0 | 0 | 2225 | 30* | 8 | + | +
COc1ccc(S(=O)(=O)NC(=O)C2(C)CCN2C(=O)Cc2ccccc2Cl)cc1OC (stereo unspecified) | 2 | -6 | 0 | 3541 | -2 | -6 | x | x
Oc1ccc(C2CNCCc3c2cc(O)c(O)c3Cl)cc1 (stereo unspecified) | 8 | -1 | 1 | 5733 | 40*! | -1 | -2 | -7
CCc1cc(=O)oc2cc(C)cc(OCC(=O)N[C@@H](CSCc3ccccc3)C(=O)O)c12 | -3 | -4 | -1 | 5574 | 37* | -2 | + | 162*
Cc1ccc2nc(-c3ccc(C#N)cc3)c(Cc3cccc(Cl)c3)n2c1 | 7 | -7 | 1 | 6956 | 41* | x | 35* | 35*
O=C(CSc1nc2ccccc2o1)c1cc2ccccc2oc1=O | 0 | -12 | 0 | 4127 | 55* | 12 | 11 | 2 | GDH-TPI DR=>10
O=C(O)CC12CC3CC(C1)CC(n1ncc(NCc4ccc(F)cc4Cl)c(Cl)c1=O)(C3)C2 | -7 | -1 | 0 | 5605 | 1 | 4 | x | x
CCOC(=O)COc1c(OC)cc(Cl)cc1C1Nc2ccccc2C(=O)N1c1cccc(C)c1 (stereo unspecified) | -3 | 0 | 1 | 11061 | 17 | 1 | x | x
CCCCNC(=O)CC(C(=O)N1CCc2ccccc21)n1ccnc1 (stereo unspecified) | 4 | 2 | 0 | 8295 | 3 | 13 | x | x
CN(C)CCCN(Cc1cc2cc3c(cc2[nH]c1=O)OCO3)C(=S)NCc1ccco1 | -1 | -1 | 0 | 4665 | 27* | 8 | + | +
COc1ccc(-c2ccc(C(=O)NCC3CC3)c3occc23)c(C)c1 | -15 | 2 | 0 | 3873 | 57* | -1 | 46* | 33*
